# Out of some 5,500 compounds screened, about 2,000 (36%) were called active. Not shown: some 18% with an inconclusive outcome. The list shows a part of the results. A number with no mark means an inactive call. Rule as the data show it: active = normalized growth mostly below about 0.91 (no sharp cut-off); inconclusive = no clear call, values can overlap the other calls; inactive = mostly above about 0.92.
# Test: chemical genetic growth profiling, strain panel (AID 1159580);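 also: tested at 20 µM; growth read once vehicle control cultures reached saturation at 30 °C; 1 = growth at the plate median or of vehicle wells; lower values mean less growth of the strain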
# Conditions: growth OD
# [1] = S. cerevisiae deletion strains, locus YAL013W, strain DEP1, active compounds read low
# [2] = S. cerevisiae deletion strains, locus YGR078C, strain PAC10, active compounds read low
# [3] = S. cerevisiae deletion strains, locus YGR229C, strain SMI1, active compounds read low
# [4] = S. cerevisiae deletion strains, locus YJR075W, strain HOC1, active compounds read low
# [5] = S. cerevisiae deletion strains, locus YMR263W, strain SAP30, active compounds read low
# [6] = S. cerevisiae deletion strains, locus YMR307W, strain GAS1, active compounds read low
# [7] = S. cerevisiae deletion strains, locus YNL322C, strain KRE1, active compounds read low
# [8] = S. cerevisiae deletion strains, locus YPL055C, strain LGE1, active compounds read low
# [9] = S. cerevisiae deletion strains, locus YPL241C, strain CIN2, active compounds read low
# [10] = S. cerevisiae deletion strains, locus YAL040C, strain CLN3, active compounds read low
# [11] = S. cerevisiae deletion strains, locus YCL061C, strain MRC1 (second series), active compounds read low
# [12] = S. cerevisiae deletion strains, locus YDR363W, strain ESC2, active compounds read low
# [13] = S. cerevisiae deletion strains, locus YER002W, strain NOP16, active compounds read low
# [14] = S. cerevisiae deletion strains, locus YNL175C, strain NOP13, active compounds read low
# [15] = S. cerevisiae deletion strains, locus YNL197C, strain WHI3, active compounds read low
# [16] = S. cerevisiae deletion strains, locus YNL224C, strain SQS1, active compounds read low
# [17] = S. cerevisiae deletion strains, locus YOR083W, strain WHI5 (second series), active compounds read low
compound,measurement,setting,value
CC(=O)OC1CN2CCC1CC2 (stereo not drawn),normalized growth,[1],0.997
same,normalized growth,"S. cerevisiae deletion strains, locus YBR021W, strain FUR4, active compounds read low",1.01
same,normalized growth,"S. cerevisiae deletion strains, locus YBR229C, strain ROT2, active compounds read low",0.973
same,normalized growth,"S. cerevisiae deletion strains, locus YCL029C, strain bik1, active compounds read low",0.983
same,normalized growth,"S. cerevisiae deletion strains, locus YDL035C, strain GPR1, active compounds read low",1.02
same,normalized growth,"S. cerevisiae deletion strains, locus YDL074C, strain BRE1, active compounds read low",1.03
same,normalized growth,"S. cerevisiae deletion strains, locus YDL101C, strain DUN1, active compounds read low",0.989
same,normalized growth,"S. cerevisiae deletion strains, locus YDL134C, strain PPH21, active compounds read low",0.988
same,normalized growth,"S. cerevisiae deletion strains, locus YDL185W, strain tfp1, active compounds read low",0.965
same,normalized growth,"S. cerevisiae deletion strains, locus YDL192W, strain arf1, active compounds read low",0.985
same,normalized growth,"S. cerevisiae deletion strains, locus YDR101C, strain arx1, active compounds read low",0.987
same,normalized growth,"S. cerevisiae deletion strains, locus YDR150W, strain NUM1, active compounds read low",0.982
same,normalized growth,"S. cerevisiae deletion strains, locus YDR162C, strain NBP2, active compounds read low",0.991
same,normalized growth,"S. cerevisiae deletion strains, locus YDR318W, strain mcm21, active compounds read low",1
same,normalized growth,"S. cerevisiae deletion strains, locus YDR388W, active compounds read low",0.991
same,normalized growth,"S. cerevisiae deletion strains, locus YDR502C, strain sam2, active compounds read low",0.993
same,normalized growth,"S. cerevisiae deletion strains, locus YEL061C, strain CIN8, active compounds read low",0.995
same,normalized growth,"S. cerevisiae deletion strains, locus YER110C, active compounds read low",0.959
same,normalized growth,"S. cerevisiae deletion strains, locus YER155C, strain BEM2, active compounds read low",1
same,normalized growth,"S. cerevisiae deletion strains, locus YER167W, strain BCK2, active compounds read low",1
same,normalized growth,"S. cerevisiae deletion strains, locus YGL078C, strain dbp3, active compounds read low",0.993
same,normalized growth,"S. cerevisiae deletion strains, locus YGL086W, strain mad1, active compounds read low",0.994
same,normalized growth,"S. cerevisiae deletion strains, locus YGL248W, strain PDE1, active compounds read low",1.01
same,normalized growth,[2],1.01
same,normalized growth,"S. cerevisiae deletion strains, locus YGR135W, strain pre9, active compounds read low",0.995
same,normalized growth,[3],1.01
same,normalized growth,"S. cerevisiae deletion strains, locus YGR252W, strain gcn5, active compounds read low",1.07
same,normalized growth,"S. cerevisiae deletion strains, locus YHR030C, strain SLT2, active compounds read low",1
same,normalized growth,"S. cerevisiae deletion strains, locus YHR079C, strain IRE1 (second series), active compounds read low",0.982
same,normalized growth,"S. cerevisiae deletion strains, locus YHR094C, strain hxt1, active compounds read low",0.985
same,normalized growth,"S. cerevisiae deletion strains, locus YHR129C, strain ARP1, active compounds read low",1
same,normalized growth,"S. cerevisiae deletion strains, locus YHR200W, strain rpn10, active compounds read low",0.985
same,normalized growth,"S. cerevisiae deletion strains, locus YIL066C, strain RNR3, active compounds read low",0.993
same,normalized growth,"S. cerevisiae deletion strains, locus YIL073C, strain SPO22, active compounds read low",0.97
same,normalized growth,"S. cerevisiae deletion strains, locus YIL125W, strain kgd1, active compounds read low",0.982
same,normalized growth,"S. cerevisiae deletion strains, locus YIR030C, strain dcg1, active compounds read low",0.971
same,normalized growth,"S. cerevisiae deletion strains, locus YJL095W, strain BCK1, active compounds read low",1.04
same,normalized growth,"S. cerevisiae deletion strains, locus YJL134W, strain LCB3, active compounds read low",0.987
same,normalized growth,"S. cerevisiae deletion strains, locus YJL168C, strain set2, active compounds read low",0.994
same,normalized growth,"S. cerevisiae deletion strains, locus YJL187C, strain SWE1 (second series), active compounds read low",1.01
same,normalized growth,"S. cerevisiae deletion strains, locus YJR043C, strain POL32, active compounds read low",1.01
same,normalized growth,[4],1.02
same,normalized growth,"S. cerevisiae deletion strains, locus YKL009W, strain mrt4, active compounds read low",0.963
same,normalized growth,"S. cerevisiae deletion strains, locus YKL068W, active compounds read low",0.982
same,normalized growth,"S. cerevisiae deletion strains, locus YKL085W, strain MDH1 (second series), active compounds read low",0.992
same,normalized growth,"S. cerevisiae deletion strains, locus YKL085W, strain MDH1, active compounds read low",0.992
same,normalized growth,"S. cerevisiae deletion strains, locus YKL190W, strain CNB1, active compounds read low",0.997
same,normalized growth,"S. cerevisiae deletion strains, locus YKR001C, strain vps1, active compounds read low",0.981
same,normalized growth,"S. cerevisiae deletion strains, locus YLR039C, strain RIC1, active compounds read low",1
same,normalized growth,"S. cerevisiae deletion strains, locus YLR058C, strain SHM2, active compounds read low",0.986
same,normalized growth,"S. cerevisiae deletion strains, locus YLR102C, strain apc9, active compounds read low",0.982
same,normalized growth,"S. cerevisiae deletion strains, locus YLR262C, strain YPT6, active compounds read low",0.997
same,normalized growth,"S. cerevisiae deletion strains, locus YLR268W, strain sec22, active compounds read low",1.09
same,normalized growth,"S. cerevisiae deletion strains, locus YLR330W, strain CHS5, active compounds read low",0.991
same,normalized growth,"S. cerevisiae deletion strains, locus YLR342W, strain FKS1 (second series), active compounds read low",1.02
same,normalized growth,"S. cerevisiae deletion strains, locus YLR371W, strain rom2, active compounds read low",0.929
same,normalized growth,"S. cerevisiae deletion strains, locus YLR418C, strain cdc73, active compounds read low",1.05
same,normalized growth,"S. cerevisiae deletion strains, locus YML016C, strain PPZ1, active compounds read low",0.981
same,normalized growth,"S. cerevisiae deletion strains, locus YML032C, strain rad52, active compounds read low",1.01
same,normalized growth,"S. cerevisiae deletion strains, locus YML124C, strain tub3, active compounds read low",0.976
same,normalized growth,"S. cerevisiae deletion strains, locus YMR078C, strain ctf18, active compounds read low",0.972
same,normalized growth,"S. cerevisiae deletion strains, locus YMR223W, strain ubp8, active compounds read low",0.995
same,normalized growth,[5],1.01
same,normalized growth,[6],1.1
same,normalized growth,"S. cerevisiae deletion strains, locus YNL067W, strain RPL9B, active compounds read low",1.04
same,normalized growth,"S. cerevisiae deletion strains, locus YNL128W, strain TEP1, active compounds read low",0.997
same,normalized growth,"S. cerevisiae deletion strains, locus YNL153C, strain GIM3, active compounds read low",1.01
same,normalized growth,"S. cerevisiae deletion strains, locus YNL233W, strain BNI4, active compounds read low",1.04
same,normalized growth,"S. cerevisiae deletion strains, locus YNL250W, strain rad50, active compounds read low",0.98
same,normalized growth,"S. cerevisiae deletion strains, locus YNL271C, strain bni1, active compounds read low",0.987
same,normalized growth,"S. cerevisiae deletion strains, locus YNL298W, strain CLA4, active compounds read low",0.962
same,normalized growth,"S. cerevisiae deletion strains, locus YNL307C, strain MCK1, active compounds read low",0.988
same,normalized growth,[7],0.995
same,normalized growth,"S. cerevisiae deletion strains, locus YNR052C, strain pop2, active compounds read low",0.989
same,normalized growth,"S. cerevisiae deletion strains, locus YOL006C, strain TOP1, active compounds read low",1.04
same,normalized growth,"S. cerevisiae deletion strains, locus YOL012C, strain htz1",1.28
same,normalized growth,"S. cerevisiae deletion strains, locus YOL147C, strain pex11, active compounds read low",0.989
same,normalized growth,"S. cerevisiae deletion strains, locus YOR061W, strain CKA2, active compounds read low",0.975
same,normalized growth,"S. cerevisiae deletion strains, locus YOR136W, strain idh2, active compounds read low",0.988
same,normalized growth,"S. cerevisiae deletion strains, locus YOR144C, strain elg1, active compounds read low",0.968
same,normalized growth,"S. cerevisiae deletion strains, locus YOR184W, strain ser1, active compounds read low",0.98
same,normalized growth,"S. cerevisiae deletion strains, locus YOR316C, strain cot1, active compounds read low",0.978
same,normalized growth,[8],1.02
same,normalized growth,[9],0.999
same,normalized growth,"S. cerevisiae deletion strains, locus YPR119W, strain clb2, active compounds read low",0.987
same,normalized growth,"S. cerevisiae deletion strains, locus YPR141C, strain kar3, active compounds read low",0.963
same,normalized growth,"S. cerevisiae deletion strains, locus YPR163C, strain tif3, active compounds read low",0.986
same,normalized growth,"S. cerevisiae deletion strains, locus YPR167C, strain met16, active compounds read low",0.984
same,normalized growth,"S. cerevisiae deletion strains, strain wtn01, active compounds read low",1.01
same,normalized growth,"S. cerevisiae strains, strain wild type, active compounds read low",1.01
O=C(NC(Cc1ccccc1)C(=O)CCl)OCc1ccccc1 (stereo not drawn),normalized growth,[10],1.03
same,normalized growth,[11],0.979
same,normalized growth,[12],1.02
same,normalized growth,[13],0.549 (active)
same,normalized growth,[2],0.98
same,normalized growth,[3],0.28 (active)
same,normalized growth,[4],0.913
same,normalized growth,[14],0.707 (active)
same,normalized growth,[15],0.874 (active)
same,normalized growth,[16],0.784 (active)
same,normalized growth,[7],0.999
same,normalized growth,[17],0.687 (active)
same,normalized growth,[9],0.992
Cc1ccc(S(=O)(=O)N[C@@H](CCCCN)C(=O)CCl)cc1,normalized growth,[1],1.02
same,normalized growth,[10],1.04
same,normalized growth,[11],1.01
same,normalized growth,[12],1.05
same,normalized growth,[13],1.02
same,normalized growth,[3],0.962
same,normalized growth,[4],0.995
same,normalized growth,[5],1.01
same,normalized growth,[6],1.01
same,normalized growth,[14],1.01
same,normalized growth,[15],1.02
same,normalized growth,[16],1.01
same,normalized growth,[7],1.02
same,normalized growth,[17],1.01
same,normalized growth,[8],1.03

# Reference: PubChem BioAssay AID1159580 (chemical genetic matrix, 2015)
